Laboratory results from PubChem BioAssay (EPA / NIEHS).
Calls of active or inactive are those of the source. How the source made its calls: active means hit-call score of the fitted dose curve at least 0.9, where 1 is the maximum; inactive means score below 0.9.

How the values were obtained:
Details in all cases: mRNA level, 48 h; actives raise or lower the signal
MYC, MYC (gene 4609) = test: LTEA_HepaRG_MYC: Life Technologies and Expression Analysis (LTEA) Assay for MYC using HepaRG (AID 2283518)
Method in brief: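 HepaRG, ~100,000 cells/well, collagen I; 48 h plating; serum-free induction medium; 48 h dosing, duplicate, 100 uM top, half-log, 0.5% DMSO; total RNA → qRT-PCR MYC; gain/loss fit vs DMSO.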

[1] = read-out: matrix metalloproteinase-3 (MMP3), MMP3 (gene 4314); test: LTEA_HepaRG_MMP3: Life Technologies and Expression Analysis (LTEA) Assay for matrix metalloproteinase-3 (MMP3) using HepaRG (AID 2283519)
Method in brief: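 qRT-PCR read-out of MMP3 mRNA (normalised to three housekeeping genes) in HepaRG liver cells after 48 h chemical exposure; 8-point half-log series, top 100 uM, 0.5% DMSO vehicle. Bidirectional curve fitting against DMSO baseline.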

[2] = read-out: Paternally Expressed 10 (PEG10), PEG10 (gene 23089); test: LTEA_HepaRG_PEG10: Life Technologies and Expression Analysis (LTEA) Assay for Paternally Expressed 10 (PEG10) using HepaRG (AID 2283520);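 on AC50: differentiated HepaRG human liver cells in serum-free induction medium with 0.5% DMSO; PEG10 transcript by qRT-PCR normalised to ACTB GAPDH and POLR2A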
Method in brief: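 PEG10 transcript measured by Fluidigm qRT-PCR, normalized to three housekeeping genes, in HepaRG cells treated 48 h (highest 100 uM, half-log steps, 0.5% DMSO vehicle). Cells plated 48 h before switching to serum-free induction medium.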

[3] = read-out: Protein phosphatase 2A (PPP2R4), PTPA (gene 5524); test: LTEA_HepaRG_PPP2R4: Life Technologies and Expression Analysis (LTEA) Assay for Protein phosphatase 2A (PPP2R4) using HepaRG (AID 2283522)
Method in brief: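 Expression was quantified by Fluidigm qRT-PCR normalised to three housekeeping genes after 48 h treatment. Human HepaRG cells received an 8-point series from 100 µM downward by half-logs, in duplicate with 0.5% DMSO vehicle and 1 mM phenobarbital as induction control.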

[4] = read-out: Phosphatase and tensin (PTEN), PTEN (gene 5728); test: LTEA_HepaRG_PTEN: Life Technologies and Expression Analysis (LTEA) Assay for Phosphatase and tensin (PTEN) using HepaRG (AID 2283523)
Method in brief: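 HepaRG, 48 h exposure, 8-pt half-log series from 100 uM top, 0.5% DMSO vehicle, duplicates. Readout: Fluidigm qRT-PCR of PTEN transcript; housekeeping normalization (ACTB, GAPDH, POLR2A). Gain or loss fitted relative to DMSO baseline.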

[5] = read-out: Pyruvate Dehydrogenase Kinase 4 (PDK4), PDK4 (gene 5166); test: LTEA_HepaRG_PDK4: Life Technologies and Expression Analysis (LTEA) Assay for Pyruvate Dehydrogenase Kinase 4 (PDK4) using HepaRG (AID 2283525)
Method in brief: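 HepaRG (human liver line), 48 h chemical exposure, 8-pt half-log CRC top 100 uM, 0.5% DMSO vehicle, duplicates. Readout: TaqMan qRT-PCR of PDK4 mRNA, housekeeping-normalized; gain/loss fit relative to DMSO baseline.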

[6] = read-out: NAD(P)H dehydrogenase [quinone] 1 (NQO1), NQO1 (gene 1728); test: LTEA_HepaRG_NQO1: Life Technologies and Expression Analysis (LTEA) Assay for NAD(P)H dehydrogenase [quinone] 1 (NQO1) using HepaRG (AID 2283526)
Method in brief: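 NQO1 transcript induction or loss measured by TaqMan qRT-PCR, referenced to three housekeeping genes and fitted bidirectionally against 0.5% DMSO. HepaRG cultures exposed 48 h, duplicate, eight-point half-log series, top 100 uM.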

[7] = read-out: Nuclear factor erythroid 2-related factor 2 (Homo sapiens) (UniProt Q16236); test: LTEA_HepaRG_NFE2L2: Life Technologies and Expression Analysis (LTEA) Assay for Nuclear factor erythroid 2-related factor 2 (NFE2L2) Transcription Factor using HepaRG (AID 2283527)
Method in brief: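 HepaRG, 48 h dosing, 8-pt half-log series from 100 uM in 0.5% DMSO, duplicates. Read-out: NFE2L2 mRNA by qRT-PCR (ACTB/GAPDH/POLR2A normalization). Bidirectional curve fit vs DMSO baseline.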

[8] = read-out: Signal transducer and activator of transcription 3 (Homo sapiens) (UniProt P40763); test: LTEA_HepaRG_STAT3: Life Technologies and Expression Analysis (LTEA) Assay for Signal transducer and activator of transcription (STAT3) using HepaRG (AID 2283529)
Method in brief: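 HepaRG, 48 h exposure, 8-pt half-log series (top 100 uM), 0.5% DMSO vehicle, duplicates. Readout: STAT3 transcript by Fluidigm qRT-PCR, housekeeping-normalized; bidirectional fit vs DMSO baseline.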

[9] = read-out: solute carrier (SLCO1B1), SLCO1B1 (gene 10599); test: LTEA_HepaRG_SLCO1B1: Life Technologies and Expression Analysis (LTEA) Assay for solute carrier (SLCO1B1) using HepaRG (AID 2283530)
Method in brief: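 HepaRG, serum-free induction medium, 48 h dosing, 8-pt half-log from 100 uM, 0.5% DMSO vehicle, duplicates. Readout: SLCO1B1 mRNA, qRT-PCR, ACTB/GAPDH/POLR2A normalization; up or down fit vs DMSO.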

[10] = read-out: sulfotransferase 2A1 (SULT2A1), SULT2A1 (gene 6822); test: LTEA_HepaRG_SULT2A1: Life Technologies and Expression Analysis (LTEA) Assay for sulfotransferase 2A1 (SULT2A1) using HepaRG (AID 2283531)
Method in brief: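 Transcript levels of SULT2A1, quantified by qRT-PCR and normalized to three housekeeping genes, serve as the readout. Human HepaRG cultures receive test chemicals for 48 h at up to 100 uM in half-log steps, with 0.5% DMSO vehicle.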

[11] = read-out: Transforming Growth Factor (TGFA), TGFA (gene 7039); test: LTEA_HepaRG_TGFA: Life Technologies and Expression Analysis (LTEA) Assay for Transforming Growth Factor (TGFA) using HepaRG (AID 2283532)
Method in brief: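 qRT-PCR read-out of TGFA transcript, normalized to three housekeeping genes, fitted bidirectionally against 0.5% DMSO baseline. Human HepaRG cultures received chemicals for 48 h at eight half-log concentrations, top 100 uM.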

[12] = read-out: Transforming Growth Factor (TGFB1), TGFB1 (gene 7040); test: LTEA_HepaRG_TGFB1: Life Technologies and Expression Analysis (LTEA) Assay for Transforming Growth Factor (TGFB1) Transporter using HepaRG (AID 2283533)
Method in brief: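 HepaRG, 48 h post-plating, switched to serum-free induction medium; chemicals 100 uM top, half-log, 8 pts, 0.5% DMSO, dup; 48 h exposure; RNA → Fluidigm TaqMan qRT-PCR; norm ACTB/GAPDH/POLR2A; bidirectional fit vs DMSO.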

TIMP1, TIMP1 (gene 7076) = test: LTEA_HepaRG_TIMP1: Life Technologies and Expression Analysis (LTEA) Assay for TIMP1 using HepaRG (AID 2283534)
Method in brief: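 Readout is TIMP1 mRNA level measured by qRT-PCR and normalized to three housekeeping genes. Human HepaRG cells were treated for 48 h in duplicate at eight concentrations up to 100 uM (0.5% DMSO); gain or loss fitted against DMSO.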

[13] = read-out: Tumor necrosis factor receptor 1 (TNFRSF1A), TNFRSF1A (gene 7132); test: LTEA_HepaRG_TNFRSF1A: Life Technologies and Expression Analysis (LTEA) Assay for Tumor necrosis factor receptor 1 (TNFRSF1A) using HepaRG (AID 2283535)
Method in brief: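 Read-out is TNFRSF1A transcript level by TaqMan qRT-PCR, normalized to three housekeeping genes, scored as gain or loss of signal versus 0.5% DMSO. Human HepaRG cells received test chemicals for 48 h at up to 100 uM (half-log series).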

[14] = read-out: Thyroid Hormone Responsive (THRSP), THRSP (gene 7069); test: LTEA_HepaRG_THRSP: Life Technologies and Expression Analysis (LTEA) Assay for Thyroid Hormone Responsive (THRSP) using HepaRG (AID 2283536)
Method in brief: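 qRT-PCR read-out (Fluidigm TaqMan), housekeeping-normalized (ACTB/GAPDH/POLR2A). HepaRG, 48 h chemical exposure, 8-pt half-log series from 100 uM in 0.5% DMSO, duplicates. Bidirectional curve fit vs 0.5% DMSO baseline.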

[15] = read-out: Cellular tumor antigen p53 (Homo sapiens) (UniProt P04637); test: LTEA_HepaRG_TP53: Life Technologies and Expression Analysis (LTEA) Assay for Tumor Protein P53 (TP53) using HepaRG (AID 2283537)
Method in brief: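 TP53 transcript measured by qRT-PCR, normalized to three housekeeping genes, after 48 h treatment of human HepaRG cultures with chemicals from 100 uM downward in half-log steps (0.5% DMSO vehicle, serum-free induction medium). Up- or down-regulation fitted against DMSO.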

[16] = read-out: succinate dehydrogenase complex iron sulfur subunit B (SDHB), SDHB (gene 6390); test: LTEA_HepaRG_SDHB: Life Technologies and Expression Analysis (LTEA) Assay for succinate dehydrogenase complex iron sulfur subunit B (SDHB) using HepaRG (AID 2283528)
Method in brief: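 SDHB transcript level read by TaqMan qRT-PCR, housekeeping-normalised (ACTB, GAPDH, POLR2A), after 48 h chemical treatment of plated HepaRG cells; eight concentrations top 100 uM, half-log steps, 0.5% DMSO, duplicates; fitted both directions against DMSO.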

Measured: AC50

Sequence of Nuclear factor erythroid 2-related factor 2 (Homo sapiens) (Q16236 whole entry, looked up): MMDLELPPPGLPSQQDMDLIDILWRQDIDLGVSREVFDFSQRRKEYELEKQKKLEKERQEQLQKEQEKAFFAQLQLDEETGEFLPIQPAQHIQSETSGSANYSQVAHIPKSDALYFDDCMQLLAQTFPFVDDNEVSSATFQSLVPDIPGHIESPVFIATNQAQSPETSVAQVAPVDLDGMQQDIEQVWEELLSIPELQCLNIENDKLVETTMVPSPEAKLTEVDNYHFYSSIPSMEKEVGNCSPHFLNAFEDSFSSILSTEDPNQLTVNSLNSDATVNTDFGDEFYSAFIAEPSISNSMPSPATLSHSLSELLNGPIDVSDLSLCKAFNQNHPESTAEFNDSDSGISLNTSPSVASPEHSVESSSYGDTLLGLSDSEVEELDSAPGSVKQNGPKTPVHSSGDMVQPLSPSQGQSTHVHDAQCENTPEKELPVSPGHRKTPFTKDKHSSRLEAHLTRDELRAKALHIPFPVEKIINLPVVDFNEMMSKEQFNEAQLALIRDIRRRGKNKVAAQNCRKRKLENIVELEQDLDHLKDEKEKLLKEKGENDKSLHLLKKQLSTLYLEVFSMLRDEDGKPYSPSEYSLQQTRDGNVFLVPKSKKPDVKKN
Sequence of Cellular tumor antigen p53 (Homo sapiens) (P04637 whole entry, looked up): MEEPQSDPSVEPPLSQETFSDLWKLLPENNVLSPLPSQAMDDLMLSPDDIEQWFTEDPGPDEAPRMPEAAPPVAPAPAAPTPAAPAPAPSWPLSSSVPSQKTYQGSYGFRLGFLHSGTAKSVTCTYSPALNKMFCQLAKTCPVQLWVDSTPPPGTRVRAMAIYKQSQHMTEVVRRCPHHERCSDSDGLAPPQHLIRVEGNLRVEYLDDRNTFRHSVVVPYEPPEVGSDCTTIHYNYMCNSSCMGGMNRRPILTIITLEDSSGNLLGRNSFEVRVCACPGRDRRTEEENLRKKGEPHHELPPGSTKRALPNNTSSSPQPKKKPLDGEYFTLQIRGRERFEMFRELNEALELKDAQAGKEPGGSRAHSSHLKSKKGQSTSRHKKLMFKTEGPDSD
Sequence of Signal transducer and activator of transcription 3 (Homo sapiens) (P40763 whole entry, looked up): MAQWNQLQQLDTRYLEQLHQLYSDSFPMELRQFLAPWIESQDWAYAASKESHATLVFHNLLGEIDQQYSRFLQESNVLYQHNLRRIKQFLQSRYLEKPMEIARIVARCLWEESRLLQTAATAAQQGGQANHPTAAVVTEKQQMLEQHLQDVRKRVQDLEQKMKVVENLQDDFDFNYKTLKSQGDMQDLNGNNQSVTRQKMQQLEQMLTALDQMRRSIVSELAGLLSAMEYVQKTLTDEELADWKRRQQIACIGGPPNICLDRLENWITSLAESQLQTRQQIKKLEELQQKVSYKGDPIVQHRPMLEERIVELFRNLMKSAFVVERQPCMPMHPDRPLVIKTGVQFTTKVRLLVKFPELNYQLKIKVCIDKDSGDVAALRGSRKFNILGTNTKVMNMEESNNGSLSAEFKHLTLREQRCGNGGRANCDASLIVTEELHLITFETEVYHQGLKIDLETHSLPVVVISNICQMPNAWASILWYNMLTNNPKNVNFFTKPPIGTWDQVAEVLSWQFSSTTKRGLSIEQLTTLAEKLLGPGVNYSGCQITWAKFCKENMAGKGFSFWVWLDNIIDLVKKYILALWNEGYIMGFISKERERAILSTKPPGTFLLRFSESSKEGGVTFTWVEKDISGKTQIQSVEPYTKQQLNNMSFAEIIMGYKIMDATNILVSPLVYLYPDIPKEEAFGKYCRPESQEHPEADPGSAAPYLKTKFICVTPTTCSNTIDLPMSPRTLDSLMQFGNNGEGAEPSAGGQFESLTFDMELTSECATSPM

CCOC(=O)c1ccc(O)cc1
inactive: MYC, MYC (gene 4609) | [1] | [2] | [3] | [4] | [5] | [6] | [7] | [8] | [9] | [10] | [11] | [12] | TIMP1, TIMP1 (gene 7076) | [13] | [14] | [15]

N[C@@H](Cc1cc(I)c(Oc2ccc(O)c(I)c2)c(I)c1)C(=O)O
inactive: MYC, MYC (gene 4609) | [1] | [3] | [4] | [6] | [7] | [8] | [11] | TIMP1, TIMP1 (gene 7076) | [13] | [15]
active: [2] 8.92 µM | [5] 0.0111 µM | [9] 27.5 µM | [10] 27.1 µM | [12] 63.2 µM | [14] 67.4 µM

COc1c(Cl)ccc(Cl)c1C(=O)O
inactive: MYC, MYC (gene 4609) | [1] | [2] | [3] | [4] | [5] | [6] | [7] | [16] | [8] | [9] | [10] | [11] | [12] | TIMP1, TIMP1 (gene 7076) | [13] | [14]

CCOC(=O)C(C)Oc1ccc(Oc2cnc3cc(Cl)ccc3n2)cc1 (centres undefined)
active: [1] 8.53 µM | [5] 70 µM | [10] 2.34 µM
inactive: MYC, MYC (gene 4609) | [2] | [3] | [4] | [6] | [7] | [16] | [8] | [9] | [11] | [12] | TIMP1, TIMP1 (gene 7076) | [13] | [14]

COCCO
inactive: MYC, MYC (gene 4609) | [1] | [2] | [3] | [4] | [5] | [6] | [7] | [8] | [9] | [10] | [11] | [12] | TIMP1, TIMP1 (gene 7076) | [13] | [14] | [15]

Cc1nn(C)c(Oc2ccccc2)c1C=NOCc1ccc(C(=O)OC(C)(C)C)cc1
inactive: [4] | [5] | [6] | [8] | [13]
active: MYC, MYC (gene 4609) 8.62 µM | [1] 34.4 µM | [2] 1.15 µM | [3] 5.33 µM | [7] 33 µM | [9] 23.2 µM | [10] 42.4 µM | [11] 12.2 µM | [12] 63.2 µM | TIMP1, TIMP1 (gene 7076) 6.47 µM | [14] 3.57 µM | [15] 6.96 µM

CCCN(CCC)C(=O)SCC
inactive: MYC, MYC (gene 4609) | [1] | [2] | [3] | [4] | [5] | [6] | [7] | [8] | [9] | [10] | [11] | [12] | TIMP1, TIMP1 (gene 7076) | [13] | [14] | [15]
